Among all 360,000 compounds or so, about 5,000 (1.4%) were called active. Shown is part of a subset that was picked to be rich in actives. Unmarked numbers belong to inactive results.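 Rule for the calls: active = inhibition of 50% or more, scaled per plate between neutral and stimulator controls; inactive = the rest.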
Experiment: mitochondrial permeability transition pore inhibitors, primary screen, biochemical, isolated mouse mitochondria, absorbance (AID 602449);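 note: 0% = DMSO wells given calcium and 100% = 1 mM EGTA wells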
Details: Ca2+ swelling absorbance, 30 min, at 10 µM, hits give high values
`O=C(c1cc(-c2ccc(O)cc2)on1)N1CCOCC1` showed an inhibition of -1.3%. Compound `Cc1ccc(S(=O)(=O)N2CCOCC2)cc1NC(=O)COC(=O)c1cnccn1` has an inhibition of -1%. For `CN(CC(=O)Nc1ccc(Cl)cc1)CC(=O)Nc1cccc2ccccc12`, the inhibition was 0.6%. For `COc1ccc(/C=C2/SC(=O)N(CCCCCC(=O)Nc3ccccc3C(=O)O)C2=S)cc1`, the inhibition was 60% (active). With `CC(=O)Nc1cc(-c2ccccc2N(C)C)cn2c(-c3ccc(F)c(Cl)c3)cnc12` the inhibition was 0.4%. `CCc1cc2c(SCC(=O)Nc3ncc(Cl)c(C)c3Cl)ncnc2s1` showed an inhibition of 46.1%. With `CCOC(=O)c1c(NC(=O)Cn2nc(C(F)(F)F)cc2C)sc2c1CCC2` the inhibition was 4%. For `S=C(NCc1ccc(Cl)cc1)NC12CC3CC(CC(C3)C1)C2`, the inhibition was 96.8% (active). For `CN(C)Cc1ccc(F)cc1Sc1cc(Cl)ccc1Cl`, the inhibition was 59% (active). `CCCN(Cc1cc2cccc(C)c2[nH]c1=O)S(C)(=O)=O` gave an inhibition of -1.3%. `CC(=O)Nc1cccc(-c2nc3ccccc3s2)c1C` showed an inhibition of -0.5%. Compound `O=C(COc1ccccc1Cl)N1N=C(c2cccs2)CC1c1ccco1` (stereo unspecified) has an inhibition of -0.8%. With `CC(C)Cc1nnc(NC(=O)CCC(=O)Nc2ccc3cn[nH]c3c2)s1` the inhibition was 2%. With `Cc1ccc(NC(=O)CN(C)CC(=O)Nc2cccc(F)c2)cc1[N+](=O)[O-]` the inhibition was 97.2% (active). For `FC(F)Oc1ccccc1NC(=S)Nc1cccc(Cl)c1Cl`, the inhibition was 50.2% (active). With `CCCCCc1c(Cc2ccccc2)ncn1CCc1ccccc1OC` the inhibition was 85.6% (active). `Fc1cccc2ncnc(OCc3ccccc3)c12` gave an inhibition of 0.3%. In the case of `CC1(C(=O)O)CCC(C(=O)Nc2ccc(Cl)c(Cl)c2)C1(C)C` (stereo unspecified), the inhibition is reported as 3.1%. `O=C1CCCc2nn(-c3ccccc3)nc21` showed an inhibition of 0.8%. `CC(=O)Nc1ccc(CC#N)cc1` showed an inhibition of 2.1%. Work on `CC(C)(C)Nc1c(-c2cccs2)nc2ccccn12` yielded an inhibition of 0.8%. With `CCC1CCCCN1C(=S)NC(=O)c1ccco1` (stereo unspecified) the inhibition was -3.3%. Work on `CCCCN1C(=O)C(CC(=O)NCc2cccs2)CC(C(=O)N2CCCCCC2)=C1C` (stereo unspecified) yielded an inhibition of -0.8%. In the case of `CN(Cc1cnccn1)C(=O)c1cc(COc2cccc(C(F)(F)F)c2)on1`, the inhibition is reported as 0%. Compound `CCOc1ccc(C(O)Cn2c(=N)n(CCN3CCCCC3)c3ccccc32)cc1` (stereo unspecified) has an inhibition of 3.5%. `O=C(CCCOc1ccccc1)Nc1cccc(C(=O)O)c1` gave an inhibition of 0.4%. `O=C(Cn1nnc2ccccc2c1=O)NCc1ccc(Cl)cc1` showed an inhibition of -0.4%. `CCCC1=Nc2cc(C(=O)NCCN3CCCC3)ccc2Sc2ccccc21` gave an inhibition of -1.2%. `CCOC(=O)N1CCN(C(=O)c2nn(-c3ccc(C)cc3)c(=O)c3c2c2ccccc2n3C)CC1` gave an inhibition of 11.3%. For `Cc1ccc(C2(C(F)(F)F)N=C3Sc4cc(C)cc(C)c4N3C(=O)N2)cc1` (stereo unspecified), the inhibition was 5.4%. Work on `Cc1cc(F)ccc1N1CCC(N2CCN(C)C(CCO)C2)CC1` (stereo unspecified) yielded an inhibition of 0%. `O=C1NCCn2nc3ccccc3c21` gave an inhibition of 2.9%. Compound `COc1ccc(NC(=O)CN(C)C(=O)c2cc(C3CC3)nn2-c2ccccc2)cc1` has an inhibition of -0.5%. In the case of `O=C(O)C(CCc1ccccn1)c1ccccc1` (stereo unspecified), the inhibition is reported as 0.6%. `COC(=O)C1CC2=C(CC(C)(C)CC2=O)N(c2ccccc2)C1=O` (stereo unspecified) showed an inhibition of -0.8%. In the case of `CCC(C(=O)NCc1ccccc1)n1c(Cc2cc(F)cc(F)c2)nc2ccccc21` (stereo unspecified), the inhibition is reported as 2.2%. For `CCCCNc1c(-c2cccc(Sc3ccc(OC)cc3)c2)nc2ccccn12`, the inhibition was 6.5%. For `O=C(c1ccc(N2CCOCC2)c([N+](=O)[O-])c1)N1CCN(c2ccccc2F)CC1`, the inhibition was 0%. `CCOc1ccc(S(=O)(=O)N2CCC(C(=O)NCc3ccccn3)CC2)cc1Cl` showed an inhibition of -0.8%. `CN(C)C(CNC(=O)c1cccc(S(=O)(=O)Nc2ccc(Br)cc2)c1)c1ccco1` (stereo unspecified) gave an inhibition of -0.5%. `CCOC(=O)c1c(NC(=O)C(C)Sc2c[nH]c3ccccc23)sc2c1CCC2` (stereo unspecified) gave an inhibition of 3.9%. With `COc1cccc(C(O)c2ncc(-c3ccc4ccccc4c3)[nH]2)c1` (stereo unspecified) the inhibition was -0.1%. `O=C(O)CCCC(=O)Nc1ccc(Oc2cccc(C(F)(F)F)c2)nc1` showed an inhibition of 0.9%. Compound `Cc1ccc(C)c(S(=O)(=O)N2CCN(CC(=O)Nc3ccc([N+](=O)[O-])cc3)CC2)c1` has an inhibition of 7.1%. In the case of `COc1cc(CNCc2ccc(OC)c3ccccc23)cc(OC)c1OC`, the inhibition is reported as 90.9% (active). In the case of `CCOC(=O)c1sc(=NC(=O)/C=C/c2cccs2)n(C)c1C`, the inhibition is reported as 1.4%. For `CN(c1ccccc1)S(=O)(=O)c1cccc(NC(=O)Cc2c(F)cccc2Cl)c1`, the inhibition was 18.1%. Compound `NC1=NC(=O)C(Cc2cccc(Cl)c2Cl)S1` (stereo unspecified) has an inhibition of 1.7%. `Cc1c(C(=O)NCCN2C(=O)S/C(=C\c3cccs3)C2=O)cccc1[N+](=O)[O-]` showed an inhibition of 1.1%. In the case of `CCCCCc1c(-c2ccc(OC)c(OC)c2)ncn1CCc1ccccc1OC`, the inhibition is reported as 5.6%. In the case of `COc1ccc2c(c1)c(=Cc1ccc(N(C)C)cc1)c1cc(-c3ccccc3)[n+](C)n12`, the inhibition is reported as 80.7% (active). In the case of `COc1ccc(/C=C2\CCCC3C2=NN(C(=O)c2scnc2C)C3c2ccc(OC)cc2)cc1` (stereo unspecified), the inhibition is reported as -3.7%. In the case of `O=C(c1ccncc1)N1CCN(S(=O)(=O)c2cc(C(F)(F)F)cc(C(F)(F)F)c2)CC1`, the inhibition is reported as 106% (active). Work on `Cc1noc(C)c1S(=O)(=O)Nc1ccc(C(=O)N2CCN(c3ccc(F)cc3)CC2)cc1` yielded an inhibition of -2%. For `CC(=O)NS(=O)(=O)c1ccc2c(c1)Cc1cc(S(=O)(=O)NC(C)=O)ccc1-2`, the inhibition was 0.4%. In the case of `Cc1ccc(S(=O)(=O)NCc2nc3ccccc3c(=O)n2N)cc1`, the inhibition is reported as 1.2%. In the case of `S=C(Nc1cccc(Cl)c1)Nc1ccc2c(c1)OCCO2`, the inhibition is reported as 53.6% (active). In the case of `CN1CCN(CCNC(=O)Nc2ccc([N+](=O)[O-])cc2)CC1`, the inhibition is reported as 93.8% (active). Work on `CN(C)CC/C=C1\c2ccccc2CSc2ccccc21` yielded an inhibition of 2.3%. In the case of `Cc1[nH]c2ccccc2c1-c1ccc(Cl)nn1`, the inhibition is reported as -1%. In the case of `O=C(CSc1ncn[nH]1)Nc1nc(-c2cccc([N+](=O)[O-])c2)cs1`, the inhibition is reported as 8.3%. In the case of `COc1ccccc1C1C(C#N)=C(N)Oc2c1c(-c1ccccc1)nn2-c1ccccc1` (stereo unspecified), the inhibition is reported as 43.7%. In the case of `O=C1c2ccccc2C2=Nc3ccccc3SC(c3ccccc3F)C12` (stereo unspecified), the inhibition is reported as 93.3% (active). `Cc1cccnc1NC(=O)Cn1c(=O)oc2ccccc21` gave an inhibition of -0.1%. For `Nc1nc(SCC(=O)Nc2ccc(Cl)cc2C(F)(F)F)n[nH]1`, the inhibition was 0.2%. Work on `O=C(Nc1nnc(CCN2CCCCC2)s1)c1cccc(Cl)c1` yielded an inhibition of -0.1%. In the case of `O=C(NCCc1ccc2c(c1)OCCO2)c1cc2ccccc2o1`, the inhibition is reported as 74.2% (active). `CC[C@H]1OC(=O)[C@H](C)[C@@H](O[C@H]2C[C@@](C)(OC)[C@@H](O)[C@H](C)O2)[C@H](C)[C@@H](O[C@@H]2O[C@H](C)C[C@H](N(C)C)[C@H]2O)[C@](C)(O)C[C@@H](C)[C@@H]2N[C@@H](COCCOC)O[C@H]([C@H]2C)[C@]1(C)O` gave an inhibition of -2.3%. In the case of `CCOC(=O)/C=C/c1ccc(C(F)(F)F)cc1S(=O)(=O)NC(C)(C)C`, the inhibition is reported as 2.5%. Work on `COc1ccc(N2CCN(CCCNC(=O)C3CCN(S(=O)(=O)N4CCOCC4)CC3)CC2)cc1` yielded an inhibition of -2.8%. `C[C@H](NS(=O)(=O)c1ccc(Cl)cc1)C(=O)OCC(=O)N1CCOCC1` gave an inhibition of 1.4%. For `CCOC(=O)N1CCN(C(=O)Cc2ccc(-n3c(=S)[nH]c4ccccc4c3=O)cc2)CC1`, the inhibition was -1.2%. In the case of `N/C(=N\S(=O)(=O)c1cc(C(F)(F)F)cc(C(F)(F)F)c1)c1cccs1`, the inhibition is reported as 35.4%. For `N#CCCN(C(=S)Nc1ccc(Cl)c(Cl)c1)C1CCCCC1`, the inhibition was 64.3% (active). For `O=C(O)c1cc(S(=O)(=O)NC2CCCc3ccccc32)ccc1O` (stereo unspecified), the inhibition was 0.3%. In the case of `CCCN1C2=C(C(=O)CCC2)C(c2ccc(O)c(Br)c2)C2=C1CCCC2=O`, the inhibition is reported as 0.7%. `CC(=O)c1cccc(NC(=O)[C@@H](NC(N)=O)C(C)C)c1` showed an inhibition of 0.5%. `CCC1CCCCN1C(=S)Nc1ccc(SC(F)F)cc1` (stereo unspecified) showed an inhibition of 34%. In the case of `CC(C)N1C(=S)SC(C)(C)C1n1oc(=O)n(-c2ccc(Cl)c(Cl)c2)c1=O` (stereo unspecified), the inhibition is reported as 92.3% (active). For `CCCCCC(O)c1cccc(OCc2ccc3ccccc3n2)c1` (stereo unspecified), the inhibition was 50.9% (active). Work on `C/C(=N\Nc1ccc(S(N)(=O)=O)cc1[N+](=O)[O-])c1cccs1` yielded an inhibition of 2.3%. `COc1ccccc1C(=O)NC(=S)Nc1ccc(N2CCOCC2)cc1` gave an inhibition of -1.6%. With `CCc1ccc(Nc2n[n+](-c3ccccc3)c(-c3cccc(Cl)c3Cl)s2)cc1` the inhibition was 57.1% (active). `Cc1nn(C)cc1C(=O)NNC(=S)Nc1ccc(Cl)cc1` gave an inhibition of 1.7%. With `CCC/C(C)=N\Nc1nc2c(c(=O)n(C)c(=O)n2C)n1C` the inhibition was 4.6%. With `O=C(NNC(=S)NC(=O)c1cn(-c2ccccc2)nc1-c1ccccc1)c1ccncc1` the inhibition was 2.2%. In the case of `COc1cc(NC(=S)NCc2ccco2)c(OC)cc1Cl`, the inhibition is reported as 1.7%. Work on `Cc1c2cnn(CC(=O)NCCCN3CC(C)CC(C)C3)c(=O)c2c(C)n1Cc1ccc(Cl)cc1` (stereo unspecified) yielded an inhibition of -0.1%. In the case of `CCN(CC(=O)Nc1c(F)cccc1F)C(=O)c1cnc(C)cn1`, the inhibition is reported as 1.7%. In the case of `CCc1nn(CC(=O)N2CCN(CC)CC2)c(=O)c2cccn12`, the inhibition is reported as -0.4%. In the case of `O=C(/C=C/c1ccc(Cl)cc1)Nc1ccc(S(=O)(=O)Nc2ncccn2)cc1`, the inhibition is reported as -0.3%.
